PubChem BioAssay (NCI)
About 83,000 compounds went through this panel and 20% of them were active in at least one assay; those are over-represented in the sample as a whole.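 Single-dose data. Exposure time 48 hours. Values below 10 considered active.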 Unmarked numbers belong to inactive results. Calls of active or inactive are those of the source.

Legend:
Experiment in all cases: NCI-60 one-dose screen, 48 h (100 = growth as untreated, 0 = no growth, -100 = all killed)
Details in all cases: 10 µM unless noted
HCT-15 colon = system: HCT-15 colon
HT29 colon = system: HT29 colon
SNB-75 CNS = system: SNB-75 CNS
SNB-19 CNS = system: SNB-19 CNS
PC-3 prostate = system: PC-3 prostate
SK-MEL-5 melanoma = system: SK-MEL-5 melanoma
UACC-62 melanoma = system: UACC-62 melanoma
LOX IMVI melanoma = system: LOX IMVI melanoma
SK-MEL-28 melanoma = system: SK-MEL-28 melanoma
SK-MEL-2 melanoma = system: SK-MEL-2 melanoma
SN12C renal = system: SN12C renal
UO-31 renal = system: UO-31 renal
TK-10 renal = system: TK-10 renal
ACHN renal = system: ACHN renal
A498 renal = system: A498 renal
CCRF-CEM leukemia = system: CCRF-CEM leukemia
MOLT-4 leukemia = system: MOLT-4 leukemia
CAKI-1 renal = system: CAKI-1 renal

Row | SMILES | growth (HCT-15 colon) | growth (HT29 colon) | growth (SNB-75 CNS) | growth (SNB-19 CNS) | growth (PC-3 prostate) | growth (SK-MEL-5 melanoma) | growth (UACC-62 melanoma) | growth (LOX IMVI melanoma) | growth (SK-MEL-28 melanoma) | growth (SK-MEL-2 melanoma) | growth (SN12C renal) | growth (UO-31 renal) | growth (TK-10 renal) | growth (ACHN renal) | growth (A498 renal) | growth (CCRF-CEM leukemia) | growth (MOLT-4 leukemia) | growth (CAKI-1 renal)
1 | Cc1cccc(NC(=O)c2sc3nc4c(cc3c2N)C(=O)CCC4)c1 | 28.9% | 11.7% | 4.87% (active) | 42.1% | 27.1% | 22.8% | 22% | 54.4% | 62.2% | 64.7% | 44.2% | 41.2% | 75.6% | 51.9% | -12.2% (active) | 25.4% | 51.1% | –
2 | O=[N+]([O-])c1cccc(C2CC(c3ccccc3)=Nc3ccccc3S2)c1 (configuration not stated) | 84.7% | 44.1% | 68.2% | 87.2% | 77.4% | 94.8% | 88.4% | 22.6% | 96.4% | 95.4% | 95.5% | 59.7% | 124% | 90.9% | 96.3% | 22.6% | 64.2% | 91.6%
3 | Cc1cc(Nc2nc(N3CCN(C)CC3)nc3ccccc23)n[nH]1 | 56.5% | 61.5% | -15.8% (active) | 90.8% | 71.6% | 89.9% | 67.9% | 73% | 68.8% | 43.5% | – | 54.9% | 54.8% | 41.3% | 16.9% | 65.3% | 69.9% | 13.4%
4 | CCCCCN(CCCCC)CCC[C@@H](C)[C@H]1CC[C@H]2[C@@H]3[C@H](OCCCN)C[C@@H]4C[C@H](OCCCN)CC[C@]4(C)[C@H]3C[C@H](OCCCN)[C@]12C | 72.3% | 24.5% | 70.6% | 61% | 80.5% | 25.1% | 13.6% | 3% (active) | 27.9% | – | 54.3% | 65.2% | – | 54.7% | 92.8% | 15.3% | 41.1% | 75.8%
5 | Cc1noc(C)c1-c1cc(O)cc(C(O)c2ccccc2)c1 (configuration not stated) | 36.7% | 34.6% | -13.2% (active) | 52.7% | 48.4% | 54.2% | 31.6% | 27.3% | 61.2% | 60.4% | 74.5% | 16.9% | 12.6% | 60.6% | -3.34% (active) | 46.7% | 58.8% | 23.8%
6 | O=c1c2cccc3c(Nc4c(F)cccc4F)ccc(c32)c2nc3ccccc3n12 | 75.5% | 93.4% | 80% | 103% | 84.5% | 81.8% | 86.9% | 86.9% | 109% | – | – | 50.6% | – | 88% | 109% | 72.5% | 74.1% | 62%
7 | Cc1ccc(S(=O)(=O)N(CCc2ccc(Cl)cc2)S(=O)(=O)c2ccc(C)cc2)cc1 | 94.5% | 86% | 67.7% | 94.6% | 85.9% | 87.6% | 78.1% | 92.4% | 93.9% | 75.3% | 105% | 70% | 83.9% | 95.2% | 115% | 83.7% | 66.5% | 72.8%
8 | Cc1cc(Nc2nc(N3CCNCC3)nc3ccccc23)n[nH]1 | 70.5% | 82.1% | -16.6% (active) | 101% | 80.8% | 95.8% | 74.6% | 88.6% | 86% | 53.6% | 76.1% | 64.3% | 60.5% | 41.5% | 45.3% | 108% | 101% | 20.1%
9 | Cc1sc2nc3[nH]/c(=C\c4ccc(Cl)cc4)c(=O)n3c(=O)c2c1C | 96.5% | 96.1% | 89.6% | 101% | 97.3% | 99.4% | 99.2% | 103% | 99.8% | – | 98.1% | 103% | 102% | 101% | 99.5% | 90.2% | 94.1% | 105%
10 | N=S(=O)(NC(=O)c1ccc(Cl)cc1Cl)c1ccc(Br)s1 (configuration not stated) | 82.4% | 111% | 108% | 85.5% | 102% | 94.7% | 112% | 98.1% | 111% | 116% | 94.4% | 79.4% | 98.4% | 95.6% | 61.2% | 87.2% | 98.5% | –
11 | CCC(C)[C@@H]1NC(=O)[C@@H]2CCCN2C(=O)[C@H](Cc2ccccc2)NC(=O)[C@@H]2CCCN2C(=O)[C@H](Cc2ccccc2)NC(=O)[C@@H]2CCCN2C(=O)[C@H](Cc2ccccc2)NC1=O (some centres not stated) | 103% | 113% | 76.7% | 103% | 90.7% | 100% | 99.9% | 103% | 95% | – | 102% | 105% | 104% | 103% | 108% | 92.7% | 89.7% | 94.1%
12 | CCCCCC(=O)N(CCCC)CCCC | 96.8% | 111% | 86.5% | 92.9% | 99.8% | 98.6% | 94.2% | 110% | 104% | 124% | 96.3% | 78.5% | 109% | 101% | 127% | 99.1% | 105% | 92%
13 | C#Cc1nc(Nc2cc(C)[nH]n2)c2ccccc2n1 | -25.6% (active) | -30.1% (active) | -88.9% (active) | 13.3% | -42.1% (active) | -84.9% (active) | -81.5% (active) | -74.8% (active) | -58.5% (active) | -53.2% (active) | – | -36.1% (active) | -21.3% (active) | -42.4% (active) | -93.6% (active) | 2.05% (active) | -19.8% (active) | -70% (active)
14 | CCOC(=O)c1nc(Nc2cc(C)[nH]n2)c2ccccc2n1 | 73.4% | 103% | 16.9% | 115% | 93.3% | 105% | 91.1% | 97.2% | 93.2% | 89.4% | 97% | 76.7% | 77.3% | 73.4% | – | 96.9% | 102% | –
15 | CCCCCCCCCCCCN1CCCC(C)C1 (configuration not stated) | 61.8% | 24% | 73.4% | 101% | 67.4% | 68.4% | 108% | 56.4% | 90% | 89.6% | 95.9% | 60.8% | 87.9% | 85.4% | 104% | 44.7% | 63.9% | 68.7%
16 | Cl/C(=N\Nc1ccccc1)c1ccccc1 | 93.4% | 103% | 67.4% | 100% | 78% | 93.8% | 78.2% | 97% | 101% | 96.6% | 93.2% | 72.8% | 96.8% | 92.5% | – | 89.4% | 80.1% | 67.3%
17 | CCN(CC)CCCC(C)N/C(=C1\C(=O)NC(=O)\C1=C(/NC(C)CCCN(CC)CC)c1cccc(OC)c1)c1cccc(OC)c1 (configuration not stated) | 5.33% (active) | -54.8% (active) | 30.5% | 23.6% | -3.13% (active) | -91% (active) | -14.7% (active) | -68.5% (active) | -83% (active) | – | – | -83.8% (active) | -23.4% (active) | -29% (active) | 60.2% | -28.1% (active) | -10.5% (active) | 61.4%
18 | COc1ccc2nc3cc(Cl)ccc3c(N3CCN(c4ccnc(N5CCN(C)CC5)n4)CC3)c2c1 | -23.2% (active) | -69.4% (active) | 90.6% | 94.5% | 63.4% | 84.7% | 94.1% | -62.5% (active) | 28.7% | – | 36.9% | 51.2% | 8.16% (active) | 36.9% | 68.1% | -27.9% (active) | -24% (active) | 49.7%
